The source of these data is the supplement of paper PMC6555819.

The assay deals with LXRa homodimer (NR concentration 270 nM). The assay can be described thus: PBM binding z-score (relative to random genomic background probes); higher = stronger binding; sequences stand for … in GC…GCGATTGACAGCGTAGAATGAAGG
The essentials:
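The probes on custom Agilent 4×180K protein-binding microarrays were double-stranded, with 34-nt variable regions bearing direct-repeat seeds, single-nucleotide variants, half-site ablations and random human genomic background sequences. Incubation lasted 1 h with ligand-free nuclear receptor dimers in PBS pH 7.4, 2% milk, 0.02% Triton X-100, 1 mM DTT, 0.2 mg/mL BSA and 0.4 mg/ml salmon testes DNA. Antibodies against each partner (one per run) detected bound dimers, and fluorescence scans were regression-normalized. Binding z-scores take the random background probes as reference.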
TCAGACACGTGAAGGTAACTCAGGTACGCAGTCG: the PBM binding z-score was -0.182.

For the sequence CCTACTGGGCCATTCAAAGGTCATTGATCATATG, the PBM binding z-score amounted to 6.31.

Sequence CGTCAAAGTTCAAGGTAACGTATCAGAAAGCAGC had a PBM binding z-score of 2.87.

The sequence CCGTGTAGGTTATGGGGCATTCAGGCAACGGTGA returned a PBM binding z-score of 0.151.

CGTCCAAGGTCAATGCTAGGTCCGTGAAAGCATT: the PBM binding z-score amounted to 0.519.

In the case of TCTTGTAGATCAAGCAGGTTACGAAAGCCTGAGT, the PBM binding z-score was -0.343.

In turn, ATCTCTAGGTAAAGTTCAGTGCAAGATCGATAGA registered a PBM binding z-score of 2.02.

For the sequence AGTCAAAGTTCATCTAGGTGACGTAAGATATGCT, the PBM binding z-score was determined as 5.06.

Consider CGTCCAAGATCAGAGAGGTCAGTGAATGCCGAGT, for which the PBM binding z-score was 1.44.

In turn, CAGCCTAGGTCAGAGCCAGTATAGGAGGAACGTT showed a PBM binding z-score of -0.0153.

In the case of GCTAGCTGGTCAGTAAAAGGTCACACACCGGTCG, the PBM binding z-score stood at 4.35.

Sequence TCTGCTAGCTCAACGATGGTCAGCTAATCTGCTA yielded a PBM binding z-score of -0.771.

The sequence AGAATGAGGTTATACGTAGATTAGGGAAGAAAGT showed a PBM binding z-score of 0.103.

Take TCTTGTAGATCAATTGAGGTTAAGAAAGTGCGCT: the PBM binding z-score came to 0.265.

GGAACGAGGGCAACTTGATAGCAGAGTTTGATGG came in with a PBM binding z-score of -0.472.

In turn, TCGAGTAAGTTAGGGGCATTCAGAATGGCGTCGA registered a PBM binding z-score of -0.298.

With CCTACTGGGCCAAAGGTCATTGCTTCCAATGCTC, the PBM binding z-score was determined as 4.85.

TTACCAAGGTGAAGATCGTTGATCCCTCTGTAGA showed a PBM binding z-score of -0.422.

Take CCAGGCAGGTGAAAGGTAACTCAGTCTGGTACGC: the PBM binding z-score is -0.353.

For CCTCGGAGGACAGAAGGTCAGAGGTGTCCGCTTT, the PBM binding z-score worked out at 0.406.

In turn, GCGACTGGGGCAAAGCAGGTTACCATTAGGTTGG registered a PBM binding z-score of -0.502.

TCTCGGAGAACACGAAAGGTCAGAGCTCGACATC had a PBM binding z-score of 1.46.
